Source: PubChem BioAssay
Sampled rows, rich in hits. Any-hit rate of the full collection: about 19%.
Pf growth 96h = P. falciparum growth inhibition at 96 hours | P. falciparum luciferase reporter growth, 96 h | Potency, µM (series often up to 28.7 µM), hits mostly inhibitors | 320,000 tested, 6.9% active
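Readout is luminescence from an integrated firefly luciferase in P. falciparum. Red cells, 2% hematocrit and 0.05% parasitemia final, were cultured with compound through two parasite generations (96 hours) at 37 C, 5% CO2.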
Shiga toxin inh = blocks Shiga toxin action in Vero cells | Vero cells, Shiga toxin protein synthesis inhibition reporter | inhibition, % at 38.7 µM | 290,000 tested, 9.2% active | AID 2315; in the data active = inhibition mostly above about 28%, no sharp cut-off; inactive = mostly below about 43%
Cycloheximide cs = counter-screen for Shiga toxin inhibitors: cycloheximide protein synthesis inhibition; cell reporter, cycloheximide protein synthesis inhibition counterscreen; max response, %; 300,000 tested, 12% active; AID 2314; in the data active = max response mostly above about 13%, no sharp cut-off; inactive = mostly below about 14%; also: read at 38.3 µM for the half of the compounds with a filed dose
AMA1-RON2 inh = inhibitors of Plasmodium falciparum AMA1-RON2 interaction; AlphaScreen AMA1-biotinylated RON2 peptide binding; Potency, µM (highest dose often 58.2 µM), hits mostly inhibitors; 360,000 tested, 0.2% active; also: nearly all actives have a fitted effect of over 45% in size
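AMA1 (3D7) with his tag at 25 nM final met compounds first, then biotinylated RON2 peptide at 25 nM; detection used donor plus acceptor beads, 10 µg/mL apiece, read by AlphaScreen after 30 min at room temperature.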
SARS PLpro yeast = SARS-CoV PLP inhibition in yeast; Potency, µM (titrated, usually from 32.9 µM), hits mostly activators; 330,000 tested, 0.19% active; S. cerevisiae expressing SARS-CoV PLpro, growth rescue; AID 485353; calls by dose curve; also: nearly all actives have a fitted effect of over 55% in size
Pf growth 48h = inhibits P. falciparum growth in the first generation, 48 h. 310,000 tested, 5.9% active. P. falciparum luciferase growth in erythrocytes, 48 h. Potency, µM (titrated, usually from 28.7 µM), usual class: inhibitors
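Erythrocytes infected with P. falciparum carrying an integrated firefly luciferase reporter (2% hematocrit, 0.1% parasitemia final) were exposed to compounds in RPMI 1640 with 0.5% Albumax at 37 C, 5% CO2. Growth inhibition was scored as reduced luminescence.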
Large screens that a line does not name were inactive; ! = not confirmed by another sample. Unless noted, calls follow the shape of the dose curve; as a rule, active = well fitted curve in the direction sought with a large enough effect; inconclusive = small, poorly fitted or top-dose-only effect, or another doubt; inactive = no such curve, though single readings can be large; an effect the other way counts as inactive or inconclusive.

O/N=C\c1cccn1-c1ccc(Br)cc1	Pf growth 48h inconclusive (no result: Pf growth 96h)
Cc1ccc(COc2ccc3oc(-c4ccccc4)c(C(=O)O)c3c2)cc1	none (no result: Pf growth 96h, AMA1-RON2 inh, SARS PLpro yeast, Pf growth 48h)
COC(=O)C[C@H]1C[C@H]2c3cc(NC(=O)C4CCOCC4)ccc3O[C@H]2[C@@H](CO)O1	none (no result: Pf growth 96h, Shiga toxin inh, Cycloheximide cs, SARS PLpro yeast, Pf growth 48h)
Cc1ccc(-c2ccc(/C=N/c3ncn[nH]3)o2)cc1Cl	Cycloheximide cs 17
COc1ccc(-c2cc(C(=O)NCc3ccco3)c3ccccc3n2)cc1OC	none (no result: Pf growth 96h, Shiga toxin inh, Cycloheximide cs, SARS PLpro yeast, Pf growth 48h)
COc1ccc(CNC(=O)NC2CCCCC2)cc1	Shiga toxin inh 33, Cycloheximide cs 26
CCOC(=O)c1c(NC(=O)COc2ccccc2)sc2c1CC(C)(C)NC2(C)C	Pf growth 48h inconclusive
COc1ccc(C(CNC(=O)CCNS(=O)(=O)c2ccc(Br)cc2)N2CCCC2)cc1 (centres undefined)	Pf growth 96h 2.08µM, Pf growth 48h 4.15µM (no result: Shiga toxin inh, Cycloheximide cs)
O=C(N/N=C/c1cccc(O)c1)c1csc2ccccc12	Shiga toxin inh 87.1, Cycloheximide cs 48.7
N/C(=N\OC(=O)Nc1ccccc1)c1ncc([N+](=O)[O-])s1	Pf growth 96h inconclusive, Cycloheximide cs 28, Pf growth 48h inconclusive
O=C(Nc1c(C(=O)O)[nH]c2ccc(F)cc12)c1cccc(C(F)(F)F)c1	none
O=C1CC(c2ccc(F)cc2)Cc2nc(N3CCc4ccccc43)ncc21 (centres undefined)	none (no result: AMA1-RON2 inh)
CCO[C@H]1OC(C(=O)O)=C[C@@H](C)[C@@H]1CCCO	none
Cc1ccc(NC2CC(=O)N(c3ccc(N4CCCCC4)cc3)C2=O)cc1 (centres undefined)	Pf growth 96h 1.7µM
CCOC(=O)c1c(C)n(CCOc2ccccc2)c2ccc(O)cc12	Pf growth 96h inconclusive
O=C(Cn1cnc2ccccc2c1=O)N1CCN(c2ccccc2)CC1	none
O=C(CCC(=O)Nc1ccc(F)cc1)N/N=C/c1ccc(Br)cc1	Pf growth 96h 3.7µM
CCOc1ccc(CC(=O)Nc2c(C(N)=O)oc3ccccc23)cc1OCC	Pf growth 96h 11.7µM, Pf growth 48h inconclusive
Cc1cc(C)n(CCN(C)C(=O)CCc2nnc(-c3ccc4c(c3)OCO4)o2)n1	Cycloheximide cs 9.7
CCc1nc2sc3c(c2c(=O)o1)CCCC3	none
CC(=O)c1sc(Nc2cccc3ccccc23)nc1C	none (no result: Pf growth 96h, Shiga toxin inh, Cycloheximide cs, SARS PLpro yeast, Pf growth 48h)
CN(CC(=O)NCCC1=CCCCC1)S(=O)(=O)c1ccc2c(c1)c(=O)n(C)c(=O)n2C	none (no result: Pf growth 48h)
CC1(C(=O)O)CCCN(C(=O)c2cccnc2Oc2ccccc2)C1 (centres undefined)	none (no result: Pf growth 96h, Shiga toxin inh, Cycloheximide cs, SARS PLpro yeast, Pf growth 48h)
O=C(NCC1CCCO1)c1ccc2c3n(nc2c1)-c1ccccc1CO3 (centres undefined)	Shiga toxin inh 54.2, Cycloheximide cs 51.5
Cc1ccccc1NC(=O)CCCN1C(=O)C2CC=CCC2C1=O (centres undefined)	SARS PLpro yeast inconclusive
O=C(CN1C(=O)COc2ccccc21)NCCCN1CCOCC1	none
Cn1c(SCC(=O)N/N=C/c2ccccn2)nnc1-c1ccccc1	none
Cc1cc(C(F)(F)F)c2c(N)c(C(=O)Nc3cc(C)on3)sc2n1	Pf growth 96h inconclusive, Shiga toxin inh 116.6, Cycloheximide cs 55.3
CCN(CC)S(=O)(=O)c1cccc(C(=O)N[C@H](C(=O)Nc2nc3ccc(F)cc3s2)C(C)C)c1	Pf growth 96h 2.6µM, Shiga toxin inh 104, Cycloheximide cs 40, Pf growth 48h 13µM
O=c1c2ccccc2ncn1-c1ccc(Cl)cc1	Shiga toxin inh 42!, Cycloheximide cs 29
CCOc1ccc(S(=O)(=O)N(CC)CC(=O)N2CCOCC2)cc1C	none
O=C(COC(=O)C1COc2ccccc2O1)Nc1cccc(Cl)c1 (centres undefined)	none (no result: Shiga toxin inh, Cycloheximide cs)
Cc1cc(C(=O)NCCN2CCOCC2)ccc1[N+](=O)[O-]	none
NC(Cc1ccc(Cl)cc1)c1csc(Nc2ccc(C(F)(F)F)cn2)n1 (centres undefined)	none (no result: Pf growth 96h, Shiga toxin inh, Cycloheximide cs, SARS PLpro yeast, Pf growth 48h)
NC(=O)CC(NC(=O)c1cccc(Br)c1)c1ccc(N2CCC(N3CCCC3)CC2)c([N+](=O)[O-])c1 (centres undefined)	none
O=C(NCC(c1cccnc1)N1CCN(c2ccc(F)cc2)CC1)c1ccc(F)cc1 (centres undefined)	Pf growth 48h inconclusive
CC(=O)c1cccc(NC(=O)NC2CCCCC2)c1	Pf growth 96h inconclusive (no result: Pf growth 48h)
CC(=O)NS(=O)(=O)c1ccc(NC(=O)COc2ccc(C(=O)c3ccccc3)cc2)cc1	none
CCOC(=O)C1(Cc2cccc(F)c2)CCN(C(=O)c2cscn2)CC1	Pf growth 96h inconclusive
CCN(CC)S(=O)(=O)c1ccc(N2CCOCC2)c(NC(=O)CCC2CCCCC2)c1	Pf growth 96h inconclusive, Pf growth 48h 8.28µM
COc1cc2nc(/C=C/c3ccc(N(C)C)cc3)sc2cc1SC	Pf growth 96h inconclusive, AMA1-RON2 inh 18µM, Pf growth 48h inconclusive
CC(=O)NC1=C(N(C)C2CCS(=O)(=O)C2)C(=O)c2ccccc2C1=O (centres undefined)	Pf growth 96h 2.08µM, Pf growth 48h 13.1µM
CCc1ccc(NC(=O)C2C3C=CC(C4CC34)C2C(=O)O)cc1 (centres undefined)	Cycloheximide cs 14
CCOC(=O)C1(Cc2cccc(OC)c2)CCCN(C(=O)CCc2cccnc2)C1 (centres undefined)	Shiga toxin inh 69.0, Cycloheximide cs 46.2, Pf growth 48h inconclusive
COc1nc(NCCC2=CCCCC2)nc(OC)n1	Pf growth 96h inconclusive, AMA1-RON2 inh inconclusive, Pf growth 48h 10µM
Nc1ccc(C2=Nc3cccc4cccc(c34)N2)cc1	Pf growth 48h inconclusive
CCC(=O)c1cn(CC(=O)NCc2ccco2)c2ccccc12	Shiga toxin inh 61, Cycloheximide cs 43 (no result: SARS PLpro yeast)
Cc1nc2cc(NC(=O)N3CCC(c4ccccc4)C3)ccc2n1C (centres undefined)	Shiga toxin inh 99, Cycloheximide cs 27 (no result: Pf growth 96h)
COc1ccc(-c2cc(C(=O)N3CCN(C(=O)c4ccco4)CC3)[nH]n2)cc1	none
CC(C)(C)n1nnnc1CN1CCN(C(c2ccccc2)c2ccccc2)CC1	AMA1-RON2 inh inconclusive, Pf growth 48h 5.2µM
CC1CCCCN1S(=O)(=O)c1ccc(C(=O)Nc2ccccc2-c2nc3ccccc3[nH]2)cc1 (centres undefined)	Pf growth 96h inconclusive, Pf growth 48h 1.9µM
CC(=O)OCCn1c2nc(=O)[nH]c(=O)c-2nc2cc(C)c(C)cc21	Pf growth 96h inconclusive, Pf growth 48h inconclusive
